# Source: the supplement of paper PMC6089552
# In all, about 3,200 compounds went through this assay and about 300 (9.4%) showed activity. This is one part of a sample in which actives are shown more often than they occur. Unmarked numbers belong to inactive results.
# Test system: A673/TR/shEF
# Test: cell viability (LOESS-normalised, relative to median of negative controls) (log2 ratio); higher = more viable cells (less compound effect), active = hit call of the paper (over 3 MAD below the median)
# Details: treatment time: 72 h
# Method in brief: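 Viability of A673/TR/shEF Ewing sarcoma cells was determined by CellTiter-Glo luminescence. The cells, at 1,500 per well in 384-well plates, were grown with or without doxycycline from 24 h before compound addition to switch on EWS-FLI1 shRNA knockdown, then exposed for three days to library compounds at two or more concentrations or to DMSO controls. Signals were LOESS-corrected plate by plate, normalised to the negative-control median and log2-transformed.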
# [1] = 0.103 µM, library screen: screen3, EWS-FLI1 expression: high (no doxycycline)
# [2] = 0.103 µM, library screen: screen3, EWS-FLI1 expression: low (doxycycline-induced shRNA knockdown)
# [3] = 0.308 µM, library screen: screen3, EWS-FLI1 expression: high (no doxycycline)
# [4] = 0.308 µM, library screen: screen3, EWS-FLI1 expression: low (doxycycline-induced shRNA knockdown)
# [5] = 0.926 µM, library screen: screen3, EWS-FLI1 expression: high (no doxycycline)
# [6] = 0.926 µM, library screen: screen3, EWS-FLI1 expression: low (doxycycline-induced shRNA knockdown)
# [7] = 2.8 µM, library screen: screen3, EWS-FLI1 expression: high (no doxycycline)
# [8] = 2.8 µM, library screen: screen3, EWS-FLI1 expression: low (doxycycline-induced shRNA knockdown)
# [9] = 8.3 µM, library screen: screen3, EWS-FLI1 expression: high (no doxycycline)
# [10] = 8.3 µM, library screen: screen3, EWS-FLI1 expression: low (doxycycline-induced shRNA knockdown)
# [11] = 25 µM, library screen: screen3, EWS-FLI1 expression: high (no doxycycline)
# [12] = 25 µM, library screen: screen3, EWS-FLI1 expression: low (doxycycline-induced shRNA knockdown)
# [13] = 0.25 µM, library screen: screen2, EWS-FLI1 expression: high (no doxycycline)
# [14] = 0.25 µM, library screen: screen2, EWS-FLI1 expression: low (doxycycline-induced shRNA knockdown)
# [15] = 2.5 µM, library screen: screen2, EWS-FLI1 expression: high (no doxycycline)
# [16] = 2.5 µM, library screen: screen2, EWS-FLI1 expression: low (doxycycline-induced shRNA knockdown)
# [17] = 0.025 µM, library screen: screen1, EWS-FLI1 expression: high (no doxycycline)
# [18] = 0.025 µM, library screen: screen1, EWS-FLI1 expression: low (doxycycline-induced shRNA knockdown)
# [19] = 0.25 µM, library screen: screen1, EWS-FLI1 expression: high (no doxycycline)
# [20] = 0.25 µM, library screen: screen1, EWS-FLI1 expression: low (doxycycline-induced shRNA knockdown)
# [21] = 2.5 µM, library screen: screen1, EWS-FLI1 expression: high (no doxycycline)
# [22] = 2.5 µM, library screen: screen1, EWS-FLI1 expression: low (doxycycline-induced shRNA knockdown)
# [23] = 25 µM, library screen: screen1, EWS-FLI1 expression: high (no doxycycline)
# [24] = 25 µM, library screen: screen1, EWS-FLI1 expression: low (doxycycline-induced shRNA knockdown)
smiles,measurement,setting,value
Cc1c(N)nc(C(CC(N)=O)NCC(N)C(N)=O)nc1C(=O)NC(C(=O)NC(C)C(O)C(C)C(=O)NC(C(=O)NCCc1nc(-c2nc(C(=O)NCCC[S+](C)C)cs2)cs1)C(C)O)C(O[C@@H]1O[C@@H](CO)[C@@H](O)[C@H](O)[C@@H]1O[C@H]1O[C@H](CO)[C@@H](O)[C@H](OC(N)=O)[C@@H]1O)c1cnc[nH]1 (some centres undefined),cell viability (log2),[1],0.0914
same,cell viability (log2),[2],0.135
same,cell viability (log2),[3],0.115
same,cell viability (log2),[4],0.0961
same,cell viability (log2),[5],0.0288
same,cell viability (log2),[6],0.0331
same,cell viability (log2),[7],0.152
same,cell viability (log2),[8],0.1
same,cell viability (log2),[9],0.12
same,cell viability (log2),[10],0.0649
same,cell viability (log2),[11],0.18
same,cell viability (log2),[12],0.0742
O=C(CCCN1CCC2(CC1)C(=O)N(CCc1ccc(N=C=S)cc1)CN2c1ccccc1)c1ccc(F)cc1,cell viability (log2),[13],0.156
same,cell viability (log2),[14],0.15
same,cell viability (log2),[15],0.122
same,cell viability (log2),[16],0.0672
C[C@@]12C(=O)OC(=O)[C@]1(C)[C@H]1CC[C@@H]2O1,cell viability (log2),[17],0.0446
same,cell viability (log2),[18],0.00348
same,cell viability (log2),[19],0.0474
same,cell viability (log2),[20],-0.0807
same,cell viability (log2),[13],0.254
same,cell viability (log2),[14],0.0884
same,cell viability (log2),[21],0.0534
same,cell viability (log2),[22],0.0478
same,cell viability (log2),[15],0.0871
same,cell viability (log2),[16],0.00613
same,cell viability (log2),[23],0.0285
same,cell viability (log2),[24],-0.0214
CC1(C(=O)O)C2CCC(O2)C1(C)C(=O)O (centres undefined),cell viability (log2),[17],0.144
same,cell viability (log2),[18],-0.0798
same,cell viability (log2),[19],0.0748
same,cell viability (log2),[20],-0.099
same,cell viability (log2),[13],0.137
same,cell viability (log2),[14],0.0724
same,cell viability (log2),[21],-0.00382
same,cell viability (log2),[22],-0.0912
same,cell viability (log2),[15],0.0145
same,cell viability (log2),[16],0.0152
same,cell viability (log2),[23],-0.932 (active)
same,cell viability (log2),[24],-0.597 (active)
N[C@@]1(C(=O)O)CC[C@@H](C(=O)O)C1,cell viability (log2),[13],0.102
same,cell viability (log2),[14],0.109
same,cell viability (log2),[15],0.101
same,cell viability (log2),[16],0.133
S=C(NC1CCCCC1)N1CCC(c2cnc[nH]2)CC1,cell viability (log2),[13],0.127
same,cell viability (log2),[14],0.0827
same,cell viability (log2),[15],0.121
same,cell viability (log2),[16],0.058
CCC(C)c1cnc(CC(C)C)c(=O)n1O (centres undefined),cell viability (log2),[19],0.088
same,cell viability (log2),[20],0.0724
same,cell viability (log2),[21],0.0675
same,cell viability (log2),[22],0.0404
CCOC(=O)c1cncn1C(C)c1ccccc1 (centres undefined),cell viability (log2),[1],0.148
same,cell viability (log2),[2],0.103
same,cell viability (log2),[3],0.128
same,cell viability (log2),[4],0.0765
same,cell viability (log2),[5],0.0647
same,cell viability (log2),[6],0.0966
same,cell viability (log2),[7],0.203
same,cell viability (log2),[8],0.0919
same,cell viability (log2),[9],0.131
same,cell viability (log2),[10],0.046
same,cell viability (log2),[11],0.154
same,cell viability (log2),[12],0.157
N#C/C(=C\c1cccc(O)c1)C(=O)O,cell viability (log2),[19],0.0765
same,cell viability (log2),[20],0.115
same,cell viability (log2),[21],0.0856
same,cell viability (log2),[22],0.0942
COc1cc2c(cc1O)CCNC2C (centres undefined),cell viability (log2),[19],-0.0405
same,cell viability (log2),[20],-0.0233
same,cell viability (log2),[21],0.0226
same,cell viability (log2),[22],0.0664
COc1cc2c(cc1OC)C(C)NCC2 (centres undefined),cell viability (log2),[19],0.121
same,cell viability (log2),[20],0.123
same,cell viability (log2),[21],0.193
same,cell viability (log2),[22],0.143
CC[C@H]1CN2CCc3cc(OC)c(OC)cc3[C@@H]2C[C@@H]1C[C@H]1NCCc2cc(OC)c(OC)cc21,cell viability (log2),"0.025 µM, library screen: screen2, EWS-FLI1 expression: high (no doxycycline)",0.187
same,cell viability (log2),"0.025 µM, library screen: screen2, EWS-FLI1 expression: low (doxycycline-induced shRNA knockdown)",0.0478
same,cell viability (log2),[19],0.11
same,cell viability (log2),[20],0.116
same,cell viability (log2),[13],-0.895 (active)
same,cell viability (log2),[14],-0.442 (active)
same,cell viability (log2),[21],-1.08 (active)
same,cell viability (log2),[22],-0.152 (active)
same,cell viability (log2),[15],-2.19 (active)
same,cell viability (log2),[16],-1.21 (active)
same,cell viability (log2),"25 µM, library screen: screen2, EWS-FLI1 expression: high (no doxycycline)",-2.91 (active)
same,cell viability (log2),"25 µM, library screen: screen2, EWS-FLI1 expression: low (doxycycline-induced shRNA knockdown)",-1.84 (active)
Clc1ccc(Cl)cc1,cell viability (log2),[19],0.0995
same,cell viability (log2),[20],0.0885
same,cell viability (log2),[21],0.0618
same,cell viability (log2),[22],0.0905
C[C@@H]1CC[C@H]2[C@@H](C)C(=O)O[C@@H]3OC4(C)CC[C@@H]1[C@]32OO4,cell viability (log2),[19],0.0266
same,cell viability (log2),[20],0.0821
same,cell viability (log2),[21],0.0419
same,cell viability (log2),[22],-0.14
C[C@]12C=CC(=O)C=C1CC[C@@H]1[C@@H]2CC[C@]2(C)C(=O)CC[C@@H]12,cell viability (log2),[19],0.0143
same,cell viability (log2),[20],0.0386
same,cell viability (log2),[21],-0.0049
same,cell viability (log2),[22],0.0547
COc1ccc(C[C@H]2NC[C@H](O)[C@H]2OC(C)=O)cc1,cell viability (log2),[19],-0.49 (active)
same,cell viability (log2),[20],-0.228 (active)
same,cell viability (log2),[21],-2.24 (active)
same,cell viability (log2),[22],-1.04 (active)
O=c1cccc2n1C[C@@H]1CNC[C@H]2C1,cell viability (log2),[19],0.0148
same,cell viability (log2),[20],-0.00559
same,cell viability (log2),[21],0.016
same,cell viability (log2),[22],0.0651
COc1cc2c(cc1OC)[C@@]13CCN4CC5=CCO[C@H]6CC(=O)N2[C@H]1[C@H]6[C@H]5C[C@H]43,cell viability (log2),[19],0.0057
same,cell viability (log2),[20],0.0368
same,cell viability (log2),[21],0.098
same,cell viability (log2),[22],-0.0757
COC1C(O)C(O[C@H]2CC[C@]3(C=O)C4C(CC[C@]3(O)C2)[C@@]2(O)CC[C@H](C3=CC(=O)OC3)[C@@]2(C)C[C@H]4OC(C)=O)OC(C)C1OC(C)=O (some centres undefined),cell viability (log2),[19],0.109
same,cell viability (log2),[20],0.146
same,cell viability (log2),[21],0.0847
same,cell viability (log2),[22],0.082
C=CCN1CCc2cccc3c2[C@H]1Cc1ccc(O)c(O)c1-3,cell viability (log2),[13],0.199
same,cell viability (log2),[14],0.00481
same,cell viability (log2),[15],0.133
same,cell viability (log2),[16],0.0436
CCCCCCCCCCCCCCCC[n+]1ccccc1,cell viability (log2),[19],0.0178
same,cell viability (log2),[20],-0.00413
same,cell viability (log2),[21],-1.66 (active)
same,cell viability (log2),[22],-2.21 (active)
CN1C2CCC1CC(OC(=O)c1cc(Cl)cc(Cl)c1)C2 (centres undefined),cell viability (log2),[13],0.173
same,cell viability (log2),[14],0.0634
same,cell viability (log2),[15],0.093
same,cell viability (log2),[16],-0.00531
CC(=O)OCC1=C(C(=O)O)N2C(=O)[C@@H](NC(=O)CCCC(N)C(=O)O)C2SC1 (some centres undefined),cell viability (log2),[19],0.128
same,cell viability (log2),[20],0.143
same,cell viability (log2),[21],0.14
same,cell viability (log2),[22],-0.0301
CN[C@@H](Cc1c[nH]c2ccccc12)C(=O)O,cell viability (log2),[19],0.064
same,cell viability (log2),[20],0.0774
same,cell viability (log2),[21],0.156
same,cell viability (log2),[22],0.0411
CNc1ccc2oc(C[C@@H]3OC4(CC[C@@H]3C)O[C@H](C(C)C(=O)c3ccc[nH]3)[C@H](C)C[C@H]4C)nc2c1C(=O)O (some centres undefined),cell viability (log2),[19],0.111
same,cell viability (log2),[20],0.0323
same,cell viability (log2),[13],-0.082 (active)
same,cell viability (log2),[14],0.0959
same,cell viability (log2),[21],-0.0263
same,cell viability (log2),[22],-1.11
same,cell viability (log2),[15],-0.175 (active)
same,cell viability (log2),[16],0.1
